The record followed here is PubChem BioAssay (NCATS).

The structures appear in SMILES notation. Where “and” joins values, the source holds several entries; their conditions need not be identical. Equal values may be shown once. Results filed as inconclusive are left out. Calls of active or inactive are those of the source. Unless noted, calls come from the whole dose curve.

The nature of assay [1]: Primary qHTS for Huh7 cytotoxicity: counterscreen for inhibitors of MERS-S pseudotyped particle cell entry (AID 1479147). Note: potency is the fitted concentration of half-maximal effect. The conditions noted are these: cell viability read-out; series mostly up to 57.1 µM. A general note: qHTS replaces the single test concentration by a dilution series.
A short description of assay [2]: Primary qHTS for inhibitors of MERS-S pseudo-typed particle cell entry (AID 1479149). For activity change, negative = inhibition: % is set by controls: 0 for no effect and ±100 for the full control effect. Note: nearly all actives have a fitted effect of over 60% in size. Note: potency is the fitted concentration of half-maximal effect. The settings on record: MERS-S pseudotyped particle entry, luciferase; series mostly up to 57.1 µM.
Assay [3] is described as follows: Primary qHTS for Vero E6 cytotoxicity: counterscreen for inhibitors of SARS-S pseudo-typed particle cell entry (AID 1479150). The conditions noted are these: cell viability; series mostly up to 57.1 µM.
Assay [4] is described as follows: Primary qHTS to identify inhibitors of SARS-CoV-2 cell entry (AID 1645846). Note: nearly all actives have a fitted effect of over 45% in size. Note: potency is the fitted concentration of half-maximal effect. The conditions noted are these: SARS-CoV-2 pseudovirus cell entry assay, luminescence; activity change, negative = inhibition: at 57.1 µM (top of the series) unless noted; series mostly up to 57.1 µM. Put shortly:
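Luminescence readout (Bright-Glo luciferase) 48 h after pseudoparticle addition. HEK293-ACE2 cells, 1500/well; compound pre-incubation 1 h; Normalized to spike PP and bald PP.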

Assay [5] in a line: Cytotoxicity counterscreen for inhibitors of SARS-CoV-2 cell entry (AID 1645845). Note: nearly all actives have a fitted effect of over 50% in size. The conditions noted are these: cell viability (SARS-CoV-2 entry assay cells); series mostly up to 57.1 µM. Put shortly:
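Expi293F/hACE2 cells seeded overnight; cpd pin-transferred in DMSO, 1 h preincubation, + media, 48 h 37 C 5% CO2; ATPLite 1step luminescence; normalized to cells and no cells.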
For orientation: A counterscreen serves to expose hits that act by an unwanted route or on another target.

The nature of assay [6]: VSVG counterscreen qHTS to identify inhibitors of SARS-CoV-2 cell entry (AID 1645847). Note: potency is the fitted concentration of half-maximal effect; nearly all actives have a fitted effect of over 65% in size. The settings on record: VSV-G pseudotyped particle entry, luciferase; series mostly up to 57.2 µM. Put shortly:
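HEK293-ACE2 cells (Expi293F stably expressing human ACE2) were pretreated with compound for 1 h at 37 °C, then infected with MLV-based VSV-G pseudotyped particles for 48 h. Luciferase luminescence was normalized to VSV-G PP and bald PP wells.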

Assay [7] concerns the target Calcium and integrin-binding protein 1 (Homo sapiens) (UniProt Q99828). In words: Primary qHTS for Identification of Calcium Integrin Binding Protein 1 (CIB1) Competitor (AID 1508620; active = well fitted curve in the direction sought with a large enough effect; an effect the other way counts as inactive or inconclusive;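 note: GST tagged CIB1 binding a fluorescein labelled alphaIIb integrin peptide tracer; top concentration of the series differs between compounds; % is set by controls: 0 for no effect and ±100 for the full control effect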). The settings on record: CIB1-GST / FITC-alphaIIb peptide fluorescence polarization; series mostly up to 114 µM. Put shortly:
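Fluorescence polarization competition: CIB1-GST (1 uM final) preincubated with compound 15 min at room temperature, then FITC-labeled alphaIIb peptide (100 nM final) added for another 15 min. Polarization read at Ex 480/Em 540.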

Assay [8] is described as follows: Primary qHTS for small molecule stabilizers of the endoplasmic reticulum resident proteome: Secreted ER Calcium Modulated Protein (SERCaMP) assay (AID 1508630; active = well fitted curve in the direction sought with a large enough effect; an effect the other way counts as inactive or inconclusive; note: % is set by controls: 0 for no effect and ±100 for the full control effect). The conditions noted are these: SH-SY5Y GLuc-SERCaMP (Gaussia luciferase released on ER calcium loss) secretion, thapsigargin, luminescence; series mostly up to 38.4 µM. Put shortly:
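GLuc-SERCaMP-expressing SH-SY5Y cells, pretreated 16 h with compound, are challenged with thapsigargin to empty ER calcium stores; after 4 h, coelenterazine is added directly to the medium and luminescence is imaged.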

Assay [9] addresses Cytochrome P450 2D6 (Homo sapiens) (UniProt P10635). The experiment in a line: Cytochrome P450 family 2 subfamily D member 6 (CYP2D6) small molecule antagonists: luciferase biochemical (cell-free) qHTS assay (AID 1645840; active = well fitted curve in the direction sought with a large enough effect in the repeat runs; an effect the other way counts as inactive or inconclusive; note: nearly all actives have a fitted effect of over 55% in size; note: potency is the fitted concentration of half-maximal effect). The conditions noted are these: P450-Glo CYP2D6 enzyme, luciferin luminescence, 1 h; series mostly up to 57.4 µM. Put shortly: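 P450-Glo luminescent screen: recombinant CYP2D6 enzyme–proluciferin substrate mix preincubated with compound 10 min at room temperature, then NADPH regeneration added for 1 h at room temperature. Detection reagent added for 20 min; luciferin light read as relative luminescence units.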

Assay [10] has as its target Cytochrome P450 2C9 (Homo sapiens) (UniProt P11712). The experiment in a line: Cytochrome P450 family 2 subfamily C member 9 (CYP2C9) small molecule antagonists: luciferase biochemical (cell-free) qHTS assay (AID 1645842; active = well fitted curve in the direction sought with a large enough effect in the repeat runs; an effect the other way counts as inactive or inconclusive; note: nearly all actives have a fitted effect of over 55% in size; note: potency is the fitted concentration of half-maximal effect). The conditions noted are these: P450-Glo CYP2C9 enzyme assay, luciferin luminescence; series mostly up to 57.4 µM. Put shortly:
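Luminescence, after 20 min with luciferin detection reagent, reflected CYP2C9 turnover during a 1 h NADPH-driven reaction at 37C. Enzyme-substrate mix contained 0.4% bovine serum albumin and was preincubated with compound 10 min at room temperature.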

Another assay concerns the target Papain (Carica papaya) (UniProt P00784). In words: Primary qHTS assay for inhibitors of the protease papain (AID 1645873; active = well fitted curve in the direction sought with a large enough effect; an effect the other way counts as inactive or inconclusive;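 note: papain turnover of Z-FR-AMC read as the AMC fluorescence gain over 10 min; % is set by controls: 0 for no effect and ±100 for the full control effect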). The conditions noted are these: papain Z-FR-AMC cleavage, AMC fluorescence; series mostly up to 49.8 µM.
The nature of assay [11]: Primary qHTS for inhibitors of La Crosse Virus (LACV) - induced cell death in SH-SY5Y cells (AID 1508616; active = well fitted curve in the direction sought with a large enough effect; an effect the other way counts as inactive or inconclusive;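 note: top concentration of the series differs between compounds; 0% = infected DMSO wells and 100% = uninfected DMSO wells; higher means more rescue of cells from virus-induced death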). The settings on record: SH-SY5Y LACV cytopathicity rescue, ATP luminescence, 6 d; series mostly up to 4.29 µM. Put shortly:
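Luminescent ATP readout (ATPLite 1step, 5 min room temperature) measured rescue from LACV-induced death after 6 days of infection at 0.01 MOI; normalized to infected DMSO wells and uninfected DMSO wells.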

The nature of assay [12]: Confirmatory qHTS for VERO E6 Cytotoxicity Assay: Counterscreen for SARS-CoV-2 CPE Assay (AID 1508605). Note: % is set by controls: 0 for no effect and ±100 for the full control effect; nearly all actives have a fitted effect of over 60% in size. The conditions noted are these: cell viability luminescence; series mostly up to 20 µM.
The nature of assay [13]: Confirmatory qHTS for activators (rescue) of SARS-CoV-2 Cytopathic Effect (CPE) (AID 1508606). Note: potency is the fitted concentration of half-maximal effect; nearly all actives have a fitted effect of over 70% in size. The settings on record: Vero E6 SARS-CoV-2 CPE rescue, viability luminescence; series mostly up to 20 µM.
The nature of assay [14]: A High-Content qHTS Against Drug Library for the Identification of Small Molecules that Inhibit DYT1 Early Onset Primary Dystonia-Associated Cell Pathology (AID 1645839). The settings on record: HEK293 Flp-In EGFP-delE TorsinA, punctate imaging, 48 h; series mostly up to 46.1 µM. Put shortly: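 Readout: %pathology, the punctate EGFP-TorsinA distribution from imaging, as the primary channel and cell count as the toxicity counterscreen. HEK293 Flp-In cells expressing delE TorsinA were induced with tetracycline and treated with compound for 48 h.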

Cytochrome P450 2D6 (Homo sapiens), sequence (P10635 whole entry, looked up): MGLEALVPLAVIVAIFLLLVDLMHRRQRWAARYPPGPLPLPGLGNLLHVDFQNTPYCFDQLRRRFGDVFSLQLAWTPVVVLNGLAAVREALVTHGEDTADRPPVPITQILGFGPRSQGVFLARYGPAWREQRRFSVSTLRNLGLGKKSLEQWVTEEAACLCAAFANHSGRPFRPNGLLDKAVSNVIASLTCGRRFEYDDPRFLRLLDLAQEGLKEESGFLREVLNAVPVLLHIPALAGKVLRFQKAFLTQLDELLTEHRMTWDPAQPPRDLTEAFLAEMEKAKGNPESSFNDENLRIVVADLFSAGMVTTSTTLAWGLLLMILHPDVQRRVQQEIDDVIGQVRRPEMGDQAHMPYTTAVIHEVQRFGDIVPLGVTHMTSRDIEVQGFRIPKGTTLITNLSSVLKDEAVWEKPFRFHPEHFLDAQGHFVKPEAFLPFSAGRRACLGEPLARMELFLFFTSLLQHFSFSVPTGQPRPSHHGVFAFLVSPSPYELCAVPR
Calcium and integrin-binding protein 1 (Homo sapiens), sequence (Q99828 whole entry, looked up): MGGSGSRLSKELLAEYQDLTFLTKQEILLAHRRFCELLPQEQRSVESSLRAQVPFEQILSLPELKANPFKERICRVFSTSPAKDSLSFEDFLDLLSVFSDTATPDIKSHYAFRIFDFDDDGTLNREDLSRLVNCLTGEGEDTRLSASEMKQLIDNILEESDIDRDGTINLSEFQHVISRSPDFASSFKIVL
Cytochrome P450 2C9 (Homo sapiens), sequence (P11712 whole entry, looked up): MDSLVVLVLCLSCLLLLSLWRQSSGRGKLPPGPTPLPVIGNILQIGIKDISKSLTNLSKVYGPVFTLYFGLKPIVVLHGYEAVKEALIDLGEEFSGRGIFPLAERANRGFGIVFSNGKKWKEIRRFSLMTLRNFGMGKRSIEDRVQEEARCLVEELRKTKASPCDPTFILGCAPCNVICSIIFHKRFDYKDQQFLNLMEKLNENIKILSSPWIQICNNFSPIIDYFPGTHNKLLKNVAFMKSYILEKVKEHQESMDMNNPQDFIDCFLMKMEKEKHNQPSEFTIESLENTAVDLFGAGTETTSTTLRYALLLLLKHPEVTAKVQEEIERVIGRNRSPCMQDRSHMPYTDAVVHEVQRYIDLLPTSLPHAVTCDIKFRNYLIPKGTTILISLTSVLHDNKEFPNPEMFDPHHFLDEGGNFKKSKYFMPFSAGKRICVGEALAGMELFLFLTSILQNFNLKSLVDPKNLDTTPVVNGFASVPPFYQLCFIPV
Papain (Carica papaya), sequence (P00784 whole entry, looked up): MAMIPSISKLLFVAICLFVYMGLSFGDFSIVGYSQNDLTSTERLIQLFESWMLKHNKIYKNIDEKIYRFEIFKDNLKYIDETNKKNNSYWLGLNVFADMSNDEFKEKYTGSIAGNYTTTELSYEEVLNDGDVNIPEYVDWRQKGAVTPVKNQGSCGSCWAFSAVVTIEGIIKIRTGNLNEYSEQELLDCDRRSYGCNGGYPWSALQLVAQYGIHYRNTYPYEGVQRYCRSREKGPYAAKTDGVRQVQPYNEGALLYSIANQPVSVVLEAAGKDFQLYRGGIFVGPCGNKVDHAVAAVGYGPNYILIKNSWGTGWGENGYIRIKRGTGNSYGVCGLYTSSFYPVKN

`CC(C)C1CCC(C(=O)N[C@H](Cc2ccccc2)C(=O)O)CC1` (some centres not stated): the Potency result in assay [1], in assay [2] and in assay [3] was “inactive” throughout. Moreover, the activity change, negative = inhibition in assay [4] was 2.32% and -12.7%.

`CNCCc1ccccn1`: the Potency result in [1], in [2], in assay [3] and in assay [4] was “inactive” each time.

On to `NC1[C@H]2CN(c3nc4c(cc3F)c(=O)c(C(=O)O)cn4-c3ccc(F)cc3F)C[C@@H]12` (some centres not stated), for which the Potency result in [1], in assay [2], in assay [3] and in [4] was “inactive” in each case.

Regarding `COc1cc2nc(N3CCN(C(=O)c4ccco4)CC3)nc(N)c2cc1OC`, the Potency entry in assay [1], in assay [2] and in assay [5] was “inactive” each time.

As to `Cc1ccsc1C(=CCCN1CCC[C@@H](C(=O)O)C1)c1sccc1C`, the Potency result in assay [1], in [2] and in assay [3] was “inactive” throughout. In addition, the activity change, negative = inhibition in assay [4] is -13.3%.

On to `CC(C)Nc1cccnc1N1CCN(C(=O)c2cc3cc(NS(C)(=O)=O)ccc3[nH]2)CC1`, for which the Potency entry in assay [1], in assay [2], in assay [5] and in assay [4] was “inactive” each time.

Turning to `CC(C)(C)C(=O)OCOP(=O)(COCCn1cnc2c(N)ncnc21)OCOC(=O)C(C)(C)C`, the Potency result in assay [1], in assay [2], in assay [3] and in assay [5] was “inactive” each time. Moreover, in assay [4], the activity change, negative = inhibition is -90.1%. In assay [6], the Potency was 0.0152 µM (active).

Regarding `CCn1cc(C(=O)O)c(=O)c2ccc(C)nc21`, the Potency result in [1], in assay [2], in assay [3] and in assay [4] was “inactive” throughout.

Regarding `OCCN1C[C@H](O)[C@@H](O)[C@H](O)[C@H]1CO`, the Potency entry in assay [1], in [2], in assay [3] and in assay [5] was “inactive” each time. Further, the Potency in [6] was 4.29 µM (active).

In the case of `CN(C)CCCN1c2ccccc2CCc2ccc(Cl)cc21`, the Potency entry in [1] and in [3] was “inactive” each time. Besides, the Potency in [2] is 11.2 µM (active); in assay [4], 28.2 µM (active).

As to `Cc1cc2c(s1)Nc1ccccc1N=C2N1CCN(C)CC1`, the Potency result in [1], in [2] and in [3] was “inactive” in each case. Also, the activity change, negative = inhibition in assay [4] was -19.8%.

As to `Cc1cccc(Nc2ccncc2S(=O)(=O)NC(=O)NC(C)C)c1`, the Potency entry in assay [1], in assay [2], in [3] and in assay [4] was “inactive” in each case.

For `Cc1cn([C@H]2C[C@H](N=[N+]=[N-])[C@@H](CO)O2)c(=O)[nH]c1=O`, the Potency entry in assay [1], in assay [2], in assay [3] and in assay [5] was “inactive” throughout. The Potency in [4] was 1 µM (active); in assay [6], 0.429 µM (active).

On to `CC[C@@H]([C@H](C)O)n1ncn(-c2ccc(N3CCN(c4ccc(OC[C@@H]5CO[C@@](Cn6cncn6)(c6ccc(F)cc6F)C5)cc4)CC3)cc2)c1=O`, for which the Potency entry in [1] and in [3] was “inactive” each time. In addition, the Potency in assay [2] is 12.6 µM (active). Further, the activity change, negative = inhibition in [4] was -23.1%.

As for `C[C@@H]1O[C@@H](O[C@H]2C[C@@H](O)[C@]3(CO)[C@H]4[C@H](O)C[C@]5(C)[C@@H](C6=CC(=O)OC6)CC[C@]5(O)[C@@H]4CC[C@]3(O)C2)[C@H](O)[C@H](O)[C@H]1O`, the Potency in [1] is 1.26 µM (active). Besides, the Potency result (in assay [2]; in [7]; in [9]; in assay [10]; in the assay with Papain (Carica papaya)) was “inactive” each time. Also, the result in assay [8] was inactive. Also, in assay [4], the activity change, negative = inhibition is -97.3% and -94.1%.

For `O=c1[nH]c2ccccc2n1C1CCN(CCCC(c2ccc(F)cc2)c2ccc(F)cc2)CC1`, the Potency result (in assay [1]; in assay [3]; in assay [11]; in assay [7]; with Papain (Carica papaya)) was “inactive” each time. In assay [8], the outcome was inactive.

Turning to `COc1ccccc1OCCNCC(O)COc1cccc2[nH]c3ccccc3c12` (configuration not stated), the Potency entry in assay [1], in assay [3], in assay [12] and in assay [5] was “inactive” each time. Also, the Potency in assay [13] is 10 µM (active).

`CC(CN(C)C)CN1c2ccccc2CCc2ccccc21` (configuration not stated): the Potency entry in assay [1], in assay [3], in assay [12] and in assay [5] was “inactive” throughout. Also, the Potency in assay [6] is 1.92 µM (active).

As for `OCCN(CCO)c1nc(N2CCCCC2)c2nc(N(CCO)CCO)nc(N3CCCCC3)c2n1`, the Potency entry in assay [1], in [3] and in assay [5] was “inactive” each time.

`CCC(COC(=O)c1cc(OC)c(OC)c(OC)c1)(c1ccccc1)N(C)C` (configuration not stated): the Potency entry in assay [1], in assay [3], in [11], in assay [7], in [14] and in assay [5] was “inactive” each time. In addition, the result in assay [8] was inactive. Further, the values for the Potency in assay [9] and in [10] were 0.389 µM (active) and 13.8 µM (active), respectively.

On to `C[C@@H](O[C@H]1OCCN(Cc2n[nH]c(=O)[nH]2)[C@H]1c1ccc(F)cc1)c1cc(C(F)(F)F)cc(C(F)(F)F)c1`, for which the Potency result in assay [1] and in assay [3] was “inactive” in each case.

In the case of `CCc1ccc(CCOc2ccc(CC3SC(=O)NC3=O)cc2)nc1` (configuration not stated), the Potency result in [1], in [3] and in [5] was “inactive” each time.

For `O=C1C(=O)c2ccccc2C(O)=C1C1CCC(c2ccc(Cl)cc2)CC1` (configuration not stated), the Potency result in assay [1] was “inactive”. In addition, the Potency in assay [2] is 22.4 µM (active); in [6], 9.61 µM (active).

Take `COc1cc2nc(N3CCN(C(=O)C4COc5ccccc5O4)CC3)nc(N)c2cc1OC` (configuration not stated): the Potency entry in [1], in assay [3], in assay [12] and in assay [5] was “inactive” each time.

In the case of `COc1cc2nc(N(C)CCCNC(=O)C3CCCO3)nc(N)c2cc1OC` (configuration not stated), the Potency entry in assay [1] and in [3] was “inactive” each time.

`Clc1ccc(CCC(Cn2ccnc2)Sc2c(Cl)cccc2Cl)cc1` (configuration not stated): the Potency result in [1], in [3], in assay [11] and in assay [7] was “inactive” each time. For the same molecule, in assay [8], the outcome was inactive. Besides, the Potency in [9] was 0.55 µM (active); in assay [10], 0.0123 µM (active).
